Values joined by “and” are separate entries in the source; they are usually repeats but may differ in a detail not shown here. Equal values may be shown once. The panel holds about 79,000 compounds, 15% with a hit somewhere; the sample as a whole holds those more often. Active and inactive are the calls of the source. Rule as the data show it: active = growth inhibition above about 70%; inactive = the rest.
Legend:
[1] = NCI Yeast Anticancer Drug Screen. Data for the rad50 strain (AID 155);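 also: 0% = growth of vehicle-only cultures of the same strain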; settings: S. cerevisiae rad50 strain growth inhibition; at 50.0 µM; active compounds read high
Procedure, shortened: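 DNA repair mutant yeast, compound exposure, growth read-out; inhibition is taken relative to vehicle.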

[2] = NCI Yeast Anticancer Drug Screen. Data for the mec2-1 strain (AID 157); settings: S. cerevisiae mec2-1 strain, active compounds read high
Procedure, shortened: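 Yeast mec2-1 mutant treated with compound. Readout: growth inhibition vs vehicle controls.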

[3] = NCI Yeast Anticancer Drug Screen. Data for the cln2 rad14 strain (AID 165);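 also: 0% = growth equal to vehicle treated cultures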; settings: S. cerevisiae cln2 rad14 strain, active compounds read high
Procedure, shortened: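 cln2 rad14 yeast strain; compound exposure; growth inhibition read vs vehicle controls.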

[4] = NCI Yeast Anticancer Drug Screen. Data for the bub3 strain (AID 167); settings: S. cerevisiae bub3 mutant strain, active compounds read high
Procedure, shortened: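 In this screen, a yeast mutant lacking normal mitotic checkpoint function is challenged with compound. Relative growth versus vehicle gives the inhibition value.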

[5] = NCI Yeast Anticancer Drug Screen. Data for the mlh1 rad18 strain (AID 175); settings: S. cerevisiae mlh1 rad18 strain growth inhibition; at 50.0 µM; active compounds read high
Procedure, shortened: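 Yeast w/ defined DNA-repair lesions; compound exposure; growth vs vehicle controls → % inhibition.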

[6] = NCI Yeast Anticancer Drug Screen. Data for the sgs1 mgt1 strain (AID 161);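 also: 0% = growth of cultures given vehicle only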; settings: S. cerevisiae sgs1 mgt1 strain, at 50.0 µM, active compounds read high
Procedure, shortened: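 Read-out: growth inhibition vs vehicle controls. Cells: mutant yeast strain deficient in DNA damage repair.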

[7] = at 5.0 µM (retest, dose inferred, filed as 0.5)

Measured: growth inhibition

N#CS.N=C=S.N=C=S.[Cu+2].[NH2-].[NH2-].[NH2-].[NH2-].c1ccc2ncccc2c1
inactive: [1] -10.4% | [2]; at 50.0 µM -16.6% | [3]; at 50.0 µM 26.2% | [4]; at 50.0 µM -9.6% | [5] -12.5%

BrC(Br)c1cccc(C(Br)Br)c1
inactive: [1] 55.7% | [2]; at 50.0 µM 37.8% | [6] 27.1% | [3]; at 50.0 µM 37.5% | [4]; at 50.0 µM 64% | [5] 56.6%

O=C1NC(=O)C2(OC3c4ccccc4C=CN3C3=C2C(=O)CCC3)C(=O)N1 (stereo not drawn)
inactive: [1] 11.5% | [6] -6.1% | [3]; at 50.0 µM 52.4% | [4]; at 50.0 µM 10.1% | [5] 7.4%

ClC1=C(Cl)C2(Cl)C3C(C4(Cl)C(Cl)=C(Cl)C3(Cl)C4(Cl)Cl)C2(Cl)C1(Cl)Cl (stereo not drawn)
inactive: [1] -1.7% | [2]; at 50.0 µM -6.05% | [3]; at 50.0 µM -71% | [4]; at 50.0 µM -2.4% | [5] -11.8%

[N-]=[N+]=Nc1nc2ccccc2c(N=[N+]=[N-])c1Cl
inactive: [1] 6.85% | [2]; at 50.0 µM -6.7% | [6] 5.6% | [3]; at 50.0 µM 31.9% | [5] 9.45%

Cc1[nH]c2cc([N+](=O)[O-])ccc2c1[N+](=O)[O-]
inactive: [1] 44.6% and 36.9% | [2]; at 50.0 µM 32.2% and 25.4% | [3]; at 50.0 µM 24.9% and 9.1% | [4]; at 50.0 µM -4.65% and -4.55% | [5] 59% and 41.8%

COc1ccc(P2(=S)OC(C)(C)C(C)(C)O2)cc1
inactive: [1] -24.7% | [2]; at 50.0 µM -16.2% | [6] -23.7% | [3]; at 50.0 µM -51.6% | [5] -43%

CC(OC(N)=O)C(F)(F)C(F)F (stereo not drawn)
inactive: [1] -26.6% | [2]; at 50.0 µM -9.15% | [3]; at 50.0 µM -39.2% | [4]; at 50.0 µM -12.8% | [5] -1.85%

Cc1cc(C)n(-c2nc3ccccc3c(=O)n2-c2ccccc2)n1
inactive: [1] -2.9% | [2]; at 50.0 µM -2.75% | [3]; at 50.0 µM 0.4% | [4]; at 50.0 µM -7.75% | [5] -16.9%

[CH3][Sb]1([Cl])[CH2]CC[CH2]1
inactive: [1] 0.2% | [2]; at 50.0 µM 26.1% | [3]; at 50.0 µM -3.1% | [4]; at 50.0 µM 32.5% | [5] 27%

CN1CN(c2ccccc2)C2(CCN(CCc3csc4ccccc34)CC2)C1=O
inactive: [1] 29.9% | [2]; at 50.0 µM 12.2% | [6] 17.8% | [3]; at 50.0 µM 16.9% | [5] 19.4%

CCOC(=O)CC(=O)c1ccccc1
inactive: [1] 16.9% and -9.6% | [2]; at 50.0 µM -17.6% and -2% | [5] 14.1% and -15.7%

O=C1CC2OCC=C3CN4CCC56c7ccccc7N1C5C2C3CC46 (stereo not drawn)
inactive: [1] 9.65% | [2]; at 50.0 µM 2.3% | [6] 4.15% | [4]; at 50.0 µM 8.9% | [5] -9.25%

CCC12C=CCN3CCC4(c5ccc(OC)cc5N(C)C4C(O)(C(=O)OC)C1OC(C)=O)C32 (stereo not drawn) (tested in a mixture with another compound)
inactive: [1] 5.3% and 8.35% | [2]; at 50.0 µM 5.4% and 17.2% | [6] -5.85% and 11.3% | [3]; at 50.0 µM -10.7% and 2.25% | [5] 25.4% and 22.1%

Cc1ccc(CI)cc1
inactive: [1] -2.15% | [2]; at 50.0 µM -6.7% | [3]; at 50.0 µM 18.9% | [4]; at 50.0 µM 20.1% | [5] 19.5%

COc1ccc(-c2c[se]c(=S)s2)cc1
inactive: [1] 24.1% | [2]; at 50.0 µM 10.8% | [6] -7.35% | [3]; at 50.0 µM -33.5% | [4]; at 50.0 µM 4.2% | [5] 11.3%

Nc1ncnc2c1c(Cl)cn2C1OC(CO)C(O)C1O (stereo not drawn)
inactive: [1] 10.1% | [6] 12% | [3]; at 50.0 µM 32.4% | [4]; at 50.0 µM 19.2% | [5] 26.4%

CN(C)CCN=C(N)N[N+](=O)[O-]
inactive: [1] 1.35% | [6] -15.4% | [3]; at 50.0 µM -96.4% | [4]; at 50.0 µM 2.4% | [5] -38%

O=S(=O)(c1ccc(O)cc1)c1ccc(O)cc1
inactive: [1] -5.25% and 0.75% | [2]; at 50.0 µM -2.8% and -7.6% | [6] -3.75% and -4.95% | [3]; at 50.0 µM -11.7% and -36.2% | [5] 2.55% and -4.05%

[Cl][Pd]([Cl])([Cl])[Cl].[NH-]CC[NH-].[NH-]CC[NH-].[Pd+2]
inactive: [1] 28.7% | [2]; at 50.0 µM 16.9% | [6] 32% | [3]; at 50.0 µM -3.5% | [5] 54.7%

O=C(O)c1ccc(I)cc1.[Ni]
inactive: [2]; at 50.0 µM 5.7% | [6] 57.1% | [3]; at 50.0 µM 8.85% | [5] 30%
active: [1] 82.8%

c1cc[c]([Sn]([c]2ccccc2)[c]2ccccc2)cc1.c1cc[c]([Sn]([c]2ccccc2)[c]2ccccc2)cc1
inactive: [2]; [7] 51% | [3]; [7] 9% | [4]; [7] 54%

C(=C/P(c1ccccc1)c1ccccc1)/P(c1ccccc1)c1ccccc1
inactive: [1] 4.05% | [6] 1.9% | [3]; at 50.0 µM -18.4% | [4]; at 50.0 µM 2.75% | [5] 2.7%

— PubChem BioAssay (NCI)
